Test results published in the supplement of paper PMC7411054.
Structures can show the parent of a compound that is named as a salt.

How the values were obtained:
Assay in all cases: lowest phenotypically active concentration; higher = less potent
Details in all cases: treatment time: 24 h
[1] = test system: A549-TP53BP1-CLTA
Procedure, shortened: (§1)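 The reporter lines, fifteen in total and built by gene editing in A549, HepG2 and WPMY1 cells, used BFP for segmentation alongside GFP and RFP/FusionRed markers. Each was treated at 0.3, 1, 3 or 9 µM for 24 h in four wells and then imaged live, with live-cell features normalised to solvent control wells. Deviation meant ≥3 of 4 wells beyond the 95th percentile of control Euclidean distances; reproducibility meant a median replicate Pearson correlation above the 95th percentile of non-replicates. Only conditions meeting both were scored as phenotypically active.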

[2] = test system: HepG2-ACTB-RAB5A
Procedure, shortened: as §1

[3] = test system: HepG2-CANX-COX4
Procedure, shortened: as §1

[4] = test system: HepG2-GM130-SQSTM1
Procedure, shortened: as §1

[5] = test system: HepG2-TP53BP1-CLTA
Procedure, shortened: as §1

[6] = test system: WPMY1-ACTB-RAB5A
Procedure, shortened: as §1

[7] = test system: WPMY1-CANX-COX4
Procedure, shortened: as §1

[8] = test system: WPMY1-GM130-SQSTM1
Procedure, shortened: as §1

[9] = test system: WPMY1-TP53BP1-CLTA
Procedure, shortened: as §1

[10] = test system: WPMY1-TUBA1B-RELA
Procedure, shortened: as §1

Measured: lowest phenotypically active concentration

Nc1nc(Cl)nc2c1ncn2[C@H]1C[C@H](O)[C@@H](CO)O1 [cladribine]
3 µM: [1] | [8]
9 µM: [7]
1 µM: [6] | [9] | [10]
≤ 0.3 µM: all other assays above

CC(C)(N)c1cc(C(=O)N[C@@H]2CCc3ccc(OC4=C5CCC(=O)N=C5NC=C4)cc3C2)cc(C(F)(F)F)c1 [ML 786 dihydrochloride]
9 µM: [10]
1 µM: [6] | [7] | [8] | [9]
3 µM: [1]
≤ 0.3 µM: all other assays above

COc1cc([C@@H]2c3cc4c(cc3[C@@H](O[C@@H]3O[C@@H]5CO[C@@H](c6cccs6)O[C@H]5[C@H](O)[C@H]3O)[C@H]3COC(=O)[C@H]23)OCO4)cc(OC)c1O [teniposide]
≤ 0.3 µM: all assays above

Cc1ccc(NC(=O)c2ccc(CN3CCN(C)CC3)cc2)cc1Nc1nc(-c2cccnc2)cs1 [masitinib]
9 µM: [1] | [9] | [10]
≤ 0.3 µM: [8]
3 µM: all other assays above

C=C1CN(Cc2ccc(C(=O)Nc3ccccc3N)cc2)C(=O)c2ccccc21
3 µM: [10]
1 µM: [4] | [5]
≤ 0.3 µM: all other assays above

Cc1cc(Nc2cc(C)c(C#N)c(NC(C)CCCC(C)(C)O)n2)n[nH]1 (stereo unspecified) [TC-A 2317 hydrochloride]
≤ 0.3 µM: [4] | [5] | [9]
1 µM: all other assays above

CC(=O)Nc1ccc(C(=O)Nc2ccccc2N)cc1
1 µM: [3] | [4] | [5]
9 µM: [10]
3 µM: all other assays above

CCOC(=O)Nc1cc(-c2ccc(C)c(NS(C)(=O)=O)c2)nn2c(C)nnc12 [Bromosporine]
≤ 0.3 µM: [2] | [3]
1 µM: all other assays above

CO[C@@H]1[C@H](N(C)C(=O)c2ccccc2)C[C@H]2O[C@]1(C)n1c3ccccc3c3c4c(c5c6ccccc6n2c5c31)C(=O)NC4
1 µM: [8]
≤ 0.3 µM: all other assays above

COc1cc(N2CCN(C)CC2)ccc1Nc1nccc(-c2cn(C)c3cnccc23)n1
3 µM: [2]
≤ 0.3 µM: [7]
1 µM: all other assays above

Nc1ccc(-c2ccc3ncc4ccc(=O)n(-c5cccc(C(F)(F)F)c5)c4c3c2)cn1 [Torin 2]
≤ 0.3 µM: all assays above

CN(C)CC(=O)N1CCC[C@@H](n2nc(-c3ccc(Oc4ccccc4)cc3)c3c(N)ncnc32)C1
1 µM: [2] | [5]
9 µM: [1] | [7]
3 µM: all other assays above

Cc1cc(C)cc(C(=O)NOCCCCCC(=O)NO)c1
1 µM: [1] | [4] | [5] | [6]
≤ 0.3 µM: all other assays above

COc1cc(C)c(Sc2cnc(NC(=O)c3ccc(CNC(C)C(C)(C)C)cc3)s2)cc1C(=O)N1CCN(C(C)=O)CC1 (stereo unspecified)
9 µM: [1]
3 µM: all other assays above

Nc1nccc2c1ncn2[C@@H]1C=C(CO)[C@@H](O)[C@H]1O [3-Deazaneplanocin A hydrochloride]
3 µM: [9]
≤ 0.3 µM: [1] | [3]
1 µM: all other assays above

O=C(Cc1ccc(-c2ccc(OCCN3CCOCC3)cc2)cn1)NCc1ccccc1
≤ 0.3 µM: all assays above

CCC1=C[C@@H]2CN(C1)Cc1c([nH]c3ccccc13)[C@@](C(=O)OC)(c1cc3c(cc1OC)N(C)[C@H]1[C@@](O)(C(=O)OC)[C@H](OC(C)=O)[C@]4(CC)C=CCN5CC[C@]31[C@@H]54)C2 [vinorelbine]
≤ 0.3 µM: all assays above

COc1ccccc1-c1c[nH]c2ncc(-c3cncc(C(=O)N(C)C)c3)cc12
3 µM: [10]
≤ 0.3 µM: all other assays above

CNC1CCC2(C)C(=CCC3C2CCC24CN(C)C(C)C2CCC34)C1 (stereo unspecified) [Isoconessimine]
9 µM: [3]
3 µM: [7] | [8] | [9] | [10]
1 µM: all other assays above

C[C@@H]1COCCN1c1cc(C2(S(C)(=O)=O)CC2)nc(-c2cccc3[nH]ccc23)n1
3 µM: [10]
≤ 0.3 µM: [1] | [2] | [6] | [7]
1 µM: all other assays above

CC[C@@H](N)CNc1ccnc(-c2cc(-c3cnn(C)c3)ccc2O)n1
3 µM: [6]
1 µM: all other assays above

CN(C)C1CCN(C(=O)c2ccc(NC(=O)Nc3ccc(-c4nc(N5CCOCC5)nc(N5CCOCC5)n4)cc3)cc2)CC1
≤ 0.3 µM: all assays above

COc1ccc(S(=O)(=O)N(CCO)c2ccccc2CN(C)C/C=C/c2ccc(Cl)cc2)cc1
3 µM: [3]
9 µM: all other assays above

COc1ccc(S(=O)(=O)Nc2cccnc2Nc2ccc(O)cc2)cc1
≤ 0.3 µM: [6] | [7] | [9] | [10]
1 µM: all other assays above

COc1c(C)cnc(Cn2cnc3c(Cl)nc(N)nc32)c1C
≤ 0.3 µM: all assays above

C=CC(=O)N1CCC[C@@H](n2nc(-c3cccc(C(=O)Nc4ccc(C(C)C)c(C)c4)c3)c3c(N)ncnc32)C1
3 µM: [1] | [7] | [8] | [10]
9 µM: [9]
1 µM: all other assays above

CC(=O)O[C@@]12CO[C@@H]1C[C@H](O)[C@@]1(C)C(=O)[C@H](O)C3=C(C)[C@@H](OC(=O)[C@H](O)[C@@H](NC(=O)OC(C)(C)C)c4ccccc4)C[C@](O)([C@@H](OC(=O)c4ccccc4)[C@H]21)C3(C)C [Docetaxel]
≤ 0.3 µM: all assays above

C/C=C1\NC(=O)[C@H]2CSSCCC=C[C@H](CC(=O)N[C@H](C(C)C)C(=O)N2)OC(=O)[C@H](C(C)C)NC1=O
≤ 0.3 µM: all assays above

CC(=O)O[C@H]1C(=O)[C@@]2(C)[C@H]([C@H](OC(=O)c3ccccc3)[C@]3(O)C[C@H](OC(=O)[C@H](O)[C@@H](NC(=O)c4ccccc4)c4ccccc4)C(C)=C1C3(C)C)[C@]1(OC(C)=O)CO[C@@H]1C[C@@H]2O [paclitaxel]
9 µM: [7]
≤ 0.3 µM: all other assays above

COc1cc2nc(N3CCN(C(=O)C4COc5ccccc5O4)CC3)nc(N)c2cc1OC (stereo unspecified) [doxazosin]
≤ 0.3 µM: [8]
not listed: [3] | [10]
9 µM: all other assays above

C=CC(=O)Nc1cccc(Nc2nc(Nc3ccc(Oc4ccnc(C(=O)NC)c4)cc3)ncc2F)c1
3 µM: [6]
not listed: [3] | [9] | [10]
9 µM: all other assays above

COc1cc(O)cc(O)c1C(=O)/C=C/c1ccccc1 [Cardamonin]
3 µM: [4]
not listed: [5]
9 µM: all other assays above

Cn1cnc2c(F)c(Nc3ccc(Br)cc3Cl)c(C(=O)NOCCO)cc21 [selumetinib]
9 µM: [6]
3 µM: [8] | [9]
not listed: [7] | [10]
≤ 0.3 µM: all other assays above

Cc1cn(CCN2CCN(c3ccccc3-c3cc(C#N)cc(C(=O)NCCCN4CCCC4)c3)CC2)c2ccccc12
9 µM: [3]
1 µM: [2]
3 µM: all other assays above

CC[C@]12CCCN3CCc4c(n(c5ccccc45)C(=O)C1)[C@@H]32 [Eburnamonine (-)]
3 µM: [9]
not listed: [3] | [4] | [8]
9 µM: all other assays above

COCC(=O)O[C@]1(CCN(C)CCCc2nc3ccccc3[nH]2)CCc2cc(F)ccc2[C@@H]1C(C)C [mibefradil]
9 µM: all assays above

CN(C)C(=O)C(CCN1CCC(O)(c2ccc(Cl)cc2)CC1)(c1ccccc1)c1ccccc1 [loperamide]
3 µM: [2]
not listed: [3]
9 µM: all other assays above

Cc1cc2c(F)c(Oc3ncnn4cc(OC[C@@H](C)O)c(C)c34)ccc2[nH]1 [brivanib]
3 µM: [6] | [9]
not listed: [8]
9 µM: all other assays above

COc1cc2c(cc1O)CC[C@@H]1[C@@H]2CC[C@]2(C)[C@@H](O)CC[C@@H]12 [2-methoxyestradiol]
3 µM: [2] | [4] | [5]
not listed: [8]
1 µM: all other assays above
